Measured values as given in PubChem BioAssay.
Activity calls are given as the source filed them.

Test: JC-1 mitochondrial signal, unstimulated HepG2 cells – cell-based, JC-1 fluorescence, 24 h, 100 nL compound, profiling panel (AID 1167)
Settings: HepG2 mitochondrial potential, higher = more signal
Also: test concentration not given here.

Row | Compound | z-score
1 | O=C1c2ccccc2[C@](Cc2ccccc2I)(C(=O)NC2CC2)[C@H](c2ccc(CO)cc2)N1Cc1ccccc1Cl | 0.833
2 | CCOC(=O)C[C@H]1[C@H](OC(=O)Cc2ccc3c(c2)OCO3)[C@@H](NC(=O)c2ccccc2)c2cc(OCCCO)ccc2N1C(=O)c1ccccc1 | 0.614
3 | CCOC(=O)C1=CC[C@@H](c2ccc(N(CC)CC)cc2)N(S(=O)(=O)c2ccc(C)cc2)[C@H]1c1ccc([N+](=O)[O-])cc1 | 4.25
4 | COC(=O)C(CC#Cc1ccc2c(c1)[C@]1(C(=O)N2)[C@H](C(=O)N2CCc3cc(OC)c(OC)cc3C2)[C@H]2C(=O)O[C@H](c3ccccc3)[C@H](c3ccccc3)N2[C@@H]1c1ccc(OCCO)cc1)C(=O)OC | -2.03
5 | CC(C)N1C(=O)c2ccccc2[C@](C)(C(=O)O)[C@@H]1c1ccc(CO)cc1 | 0.0703
6 | C=CCC(OC(C)=O)[C@@H]1[C@@H](N(Cc2ccc(-c3ccccc3)cc2)C(=O)c2cccc3ccccc23)c2cc(OCCCO)ccc2N1C(=O)c1ccc2ccccc2n1 (stereo partly specified) | 3.07
7 | [N-]=[N+]=Nc1ccccc1[C@H]1OC(c2ccc(OCCCO)cc2)=N[C@@]1(Cc1ccccc1)C(=O)NCc1ccccc1 | 0.671
8 | COCCCNC(=O)[C@]1(CCS(=O)(=O)c2ccccc2)N=C(c2ccc(OCCCO)cc2)O[C@@H]1c1ccccc1 | 2.64
9 | NC(=O)NCC#Cc1ccc2c(c1)[C@]1(C(=O)N2)[C@H](c2ccc(OCCO)cc2)N2[C@H](c3ccccc3)[C@H](c3ccccc3)OC(=O)[C@H]2[C@@H]1C(=O)N1CCCCCCC1 | -1.76
10 | O=C1C[C@@](C(=O)O)(c2ccc([N+](=O)[O-])cc2)[C@@H](c2ccc(CO)cc2)N1CC12CC3CC(CC(C3)C1)C2 | 0.609
11 | O=C1C[C@@](C(=O)NCc2ccccc2)(c2ccc([N+](=O)[O-])cc2)[C@@H](c2ccc(CO)cc2I)N1C1CCCCC1 | 1.67
12 | COc1cccc(C[C@H]2C[C@@H](CO[Si](C(C)C)(C(C)C)C(C)C)N3C(=O)[C@]4(C(C)=O)O[C@]23[C@H]2C(=O)N(C)C(=O)[C@H]24)c1 | 1.49
13 | COCC(=C=CC[C@@H](O)c1ccccc1OCCO)C[C@@H](O)COCc1ccccc1 | 1.32
14 | COC(=O)C(CC#Cc1ccc2c(c1)[C@]1(C(=O)N2)[C@H](C(=O)N2CCc3cc(OC)c(OC)cc3C2)[C@H]2C(=O)O[C@H](c3ccccc3)[C@H](c3ccccc3)N2[C@@H]1c1ccc(O)cc1)C(=O)OC | -1.81
15 | CN1C(=O)C2C=CC(C(O)COCc3ccccc3)N(Nc3ccccc3)C2C1=O (stereo unspecified) | -1.05
16 | Cc1ccccc1C(O)C1C=CC2C(=O)N(Cc3ccccc3)C(=O)C2N1n1cnnc1 (stereo unspecified) | -0.406

Test: JC-1 mitochondrial signal, unstimulated adipocytes – cell-based, JC-1 fluorescence, 3T3-L1 adipocytes, 24 h, 100 nL compound, profiling panel (AID 1168)
Settings: JC-1 mitochondrial fluorescence, higher = more signal, called active from +8 up or from −8 down

Row | Compound | z-score
17 | Cc1cc(C)c(C(O)C2C=CC3C(=O)N(c4ccccc4)C(=O)C3N2Nc2ccccc2)c(C)c1 (stereo unspecified) | -0.422 (inactive)
18 | O=C1O[C@H](c2ccccc2)[C@H](c2ccccc2)N2[C@H]1[C@@H](C(=O)N1CCN(c3ncccn3)CC1)[C@]1(C(=O)Nc3ccc(C#CCCO)cc31)[C@H]2c1ccc(OCCO)cc1 | 0.717 (inactive)
19 | O=C1CSC(c2cccc([N+](=O)[O-])c2)N1c1ccccc1 (stereo unspecified) | 1.05 (inactive)
20 | COC(=O)C(CC#Cc1ccc2c(c1)[C@]1(C(=O)N2)[C@H](c2ccc(O)cc2)N2[C@H](c3ccccc3)[C@H](c3ccccc3)OC(=O)[C@H]2[C@@H]1C(=O)O)C(=O)OC | -0.687 (inactive)
21 | COCCCNC(=O)[C@@]1(Cc2ccccc2I)c2ccccc2C(=O)N(Cc2ccccc2Cl)[C@H]1c1ccc(CO)cc1 | 0.781 (inactive)
22 | COC(=O)[C@]1(Cc2ccccc2CN=[N+]=[N-])N=C(c2ccc(OCCCO)cc2)O[C@@H]1c1ccccc1 | 0.199 (inactive)
23 | CN(C)CCCCCCNC(=O)[C@@H]1C[C@@H]2C(=O)NCC(=O)N2[C@@H]1c1ccc(O)cc1 | -0.782 (inactive)
24 | COC(=O)c1ccc(OC)c(/C=C\CC(CCc2ccccc2)OC(=O)c2ccncc2)c1 (stereo unspecified) | -1.32 (inactive)
25 | CCOC(=O)C[C@H]1[C@H](OC(=O)Cc2ccc3c(c2)OCO3)[C@@H](NC(=O)c2ccccc2)c2cc(OCCCO)ccc2N1C(=O)c1ccc2ccccc2n1 | 0.607 (inactive)
26 | CCCNC(=O)[C@@]1(Sc2ccc(C)cc2)CC(=O)N(Cc2ccccc2)[C@@H]1c1ccc(CO)cc1I | -0.686 (inactive)
27 | CC1(C)[C@@H]2CC(C(O)C3C=CC4C(=O)N(c5ccccc5)C(=O)C4N3Nc3ccccc3F)=C[C@@H]1C2 (stereo partly specified) | -1.07 (inactive)
28 | COc1ccc(C#Cc2ccc3c(c2)[C@]2(C(=O)N3)[C@H](C(N)=O)[C@H]3C(=O)O[C@H](c4ccccc4)[C@H](c4ccccc4)N3[C@@H]2c2ccc(O)cc2)cc1 | 0.283 (inactive)
29 | COc1ccc([Si](C)(C)[C@@H]2[C@@H](CCO)O[C@]3(C(=O)N(Cc4ccc(N5C(=O)c6ccccc6Oc6ccccc65)cc4)c4ccccc43)[C@H]2C)cc1 | 0.462 (inactive)
30 | NC(=O)NCC#Cc1ccc2c(c1)[C@]1(C(=O)N2)[C@H](c2ccc(O)cc2)N2[C@H](c3ccccc3)[C@H](c3ccccc3)OC(=O)[C@H]2[C@@H]1C(=O)NC[C@H](O)c1ccccc1 | -0.0491 (inactive)
31 | CO[C@H]1O[C@H](CO)[C@@H](OC(=O)c2ccc(Br)cc2)[C@@H]2OC(=O)[C@H](Cc3cccc(Br)c3)C/C=C/C[C@@H](Cc3cccc(Br)c3)C(=O)O[C@@H]12 | -0.442 (inactive)
32 | CO[C@H]1O[C@H](CO)[C@@H](OC(=O)Nc2cccc(F)c2)[C@H](OC(=O)Nc2ccc3c(c2)OCO3)[C@H]1OC(=O)Nc1ccc2c(c1)OCO2 | 0.712 (inactive)
33 | CC(C)C[C@H]1NC(=O)[C@H](C)NC(=O)[C@@]23C(=O)N[C@@H](Cc4ccccc4)C2[C@H](C)[C@@]2(C)O[C@H]2C3/C=C/C/C=C\CNC1=O (stereo partly specified) | -0.752 (inactive)
34 | Cc1ccc(C(C)CC(O)C2C=CC3C(=O)N(Cc4ccccc4)C(=O)C3N2n2cnnc2)o1 (stereo unspecified) | -1.24 (inactive)

Row | Compound | z-score
35 | COCCCNC(=O)[C@@]1(Cc2ccccc2)COC(c2ccc(OCCCO)cc2)=N1 | 0.154 (inactive)
36 | O=C1c2ccccc2[C@](Cc2ccccc2I)(C(=O)NC2CC2)[C@H](c2ccc(CO)cc2)N1Cc1ccccc1Cl | -0.469 (inactive)
37 | CCOC(=O)C[C@H]1[C@H](OC(=O)Cc2ccc3c(c2)OCO3)[C@@H](NC(=O)c2ccccc2)c2cc(OCCCO)ccc2N1C(=O)c1ccccc1 | 0.746 (inactive)
38 | CCOC(=O)C1=CC[C@@H](c2ccc(N(CC)CC)cc2)N(S(=O)(=O)c2ccc(C)cc2)[C@H]1c1ccc([N+](=O)[O-])cc1 | -0.114 (inactive)
39 | COC(=O)C(CC#Cc1ccc2c(c1)[C@]1(C(=O)N2)[C@H](C(=O)N2CCc3cc(OC)c(OC)cc3C2)[C@H]2C(=O)O[C@H](c3ccccc3)[C@H](c3ccccc3)N2[C@@H]1c1ccc(OCCO)cc1)C(=O)OC | 0.375 (inactive)
40 | CC(C)N1C(=O)c2ccccc2[C@](C)(C(=O)O)[C@@H]1c1ccc(CO)cc1 | 0.597 (inactive)
41 | C=CCC(OC(C)=O)[C@@H]1[C@@H](N(Cc2ccc(-c3ccccc3)cc2)C(=O)c2cccc3ccccc23)c2cc(OCCCO)ccc2N1C(=O)c1ccc2ccccc2n1 (stereo partly specified) | 0.0656 (inactive)
42 | [N-]=[N+]=Nc1ccccc1[C@H]1OC(c2ccc(OCCCO)cc2)=N[C@@]1(Cc1ccccc1)C(=O)NCc1ccccc1 | -1.17 (inactive)
43 | COCCCNC(=O)[C@]1(CCS(=O)(=O)c2ccccc2)N=C(c2ccc(OCCCO)cc2)O[C@@H]1c1ccccc1 | 0.0968 (inactive)
44 | NC(=O)NCC#Cc1ccc2c(c1)[C@]1(C(=O)N2)[C@H](c2ccc(OCCO)cc2)N2[C@H](c3ccccc3)[C@H](c3ccccc3)OC(=O)[C@H]2[C@@H]1C(=O)N1CCCCCCC1 | -1.87 (inactive)
45 | O=C1C[C@@](C(=O)O)(c2ccc([N+](=O)[O-])cc2)[C@@H](c2ccc(CO)cc2)N1CC12CC3CC(CC(C3)C1)C2 | 0.473 (inactive)
46 | O=C1C[C@@](C(=O)NCc2ccccc2)(c2ccc([N+](=O)[O-])cc2)[C@@H](c2ccc(CO)cc2I)N1C1CCCCC1 | 0.254 (inactive)
47 | COc1cccc(C[C@H]2C[C@@H](CO[Si](C(C)C)(C(C)C)C(C)C)N3C(=O)[C@]4(C(C)=O)O[C@]23[C@H]2C(=O)N(C)C(=O)[C@H]24)c1 | 0.207 (inactive)
48 | COCC(=C=CC[C@@H](O)c1ccccc1OCCO)C[C@@H](O)COCc1ccccc1 | 0.54 (inactive)
49 | COC(=O)C(CC#Cc1ccc2c(c1)[C@]1(C(=O)N2)[C@H](C(=O)N2CCc3cc(OC)c(OC)cc3C2)[C@H]2C(=O)O[C@H](c3ccccc3)[C@H](c3ccccc3)N2[C@@H]1c1ccc(O)cc1)C(=O)OC | 0.604 (inactive)
50 | CN1C(=O)C2C=CC(C(O)COCc3ccccc3)N(Nc3ccccc3)C2C1=O (stereo unspecified) | 0.0756 (inactive)
51 | Cc1ccccc1C(O)C1C=CC2C(=O)N(Cc3ccccc3)C(=O)C2N1n1cnnc1 (stereo unspecified) | 0.525 (inactive)
